This passage reports residual activity results from ChEMBL document CHEMBL2218924, “A broad activity screen in support of a chemogenomic map for kinase signalling research and drug discovery” (Biochem J, 2013).

What is called residual activity is the signal under treatment as a percentage of the control signal.

Each structure is given as a SMILES string.

Experiment [1] has as its target Death-associated protein kinase 1 (Homo sapiens) (UniProt P53355). The conditions noted are these: at 10 µM.
The target in experiment [2] is Death-associated protein kinase 2 (Homo sapiens) (UniProt Q9UIK4). The conditions noted are these: at 1 µM.
Sequence of Death-associated protein kinase 2 (Homo sapiens) (Q9UIK4 whole entry, looked up): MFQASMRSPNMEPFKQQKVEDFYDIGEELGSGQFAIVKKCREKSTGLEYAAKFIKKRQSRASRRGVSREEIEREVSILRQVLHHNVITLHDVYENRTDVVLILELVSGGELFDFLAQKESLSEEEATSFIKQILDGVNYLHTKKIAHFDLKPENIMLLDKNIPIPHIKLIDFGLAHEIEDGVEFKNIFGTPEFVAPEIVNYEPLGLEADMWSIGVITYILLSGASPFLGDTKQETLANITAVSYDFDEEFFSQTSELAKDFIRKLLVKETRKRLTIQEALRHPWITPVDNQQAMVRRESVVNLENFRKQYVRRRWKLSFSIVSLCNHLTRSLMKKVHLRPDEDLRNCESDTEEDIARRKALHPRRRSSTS
Experiment [3] has the same target. The conditions noted are these: at 10 µM.
Experiment [4] has as its target T1, Serine/threonine-protein kinase DCLK2 (Homo sapiens) (UniProt Q8N568).
T1 sequence (whole entry): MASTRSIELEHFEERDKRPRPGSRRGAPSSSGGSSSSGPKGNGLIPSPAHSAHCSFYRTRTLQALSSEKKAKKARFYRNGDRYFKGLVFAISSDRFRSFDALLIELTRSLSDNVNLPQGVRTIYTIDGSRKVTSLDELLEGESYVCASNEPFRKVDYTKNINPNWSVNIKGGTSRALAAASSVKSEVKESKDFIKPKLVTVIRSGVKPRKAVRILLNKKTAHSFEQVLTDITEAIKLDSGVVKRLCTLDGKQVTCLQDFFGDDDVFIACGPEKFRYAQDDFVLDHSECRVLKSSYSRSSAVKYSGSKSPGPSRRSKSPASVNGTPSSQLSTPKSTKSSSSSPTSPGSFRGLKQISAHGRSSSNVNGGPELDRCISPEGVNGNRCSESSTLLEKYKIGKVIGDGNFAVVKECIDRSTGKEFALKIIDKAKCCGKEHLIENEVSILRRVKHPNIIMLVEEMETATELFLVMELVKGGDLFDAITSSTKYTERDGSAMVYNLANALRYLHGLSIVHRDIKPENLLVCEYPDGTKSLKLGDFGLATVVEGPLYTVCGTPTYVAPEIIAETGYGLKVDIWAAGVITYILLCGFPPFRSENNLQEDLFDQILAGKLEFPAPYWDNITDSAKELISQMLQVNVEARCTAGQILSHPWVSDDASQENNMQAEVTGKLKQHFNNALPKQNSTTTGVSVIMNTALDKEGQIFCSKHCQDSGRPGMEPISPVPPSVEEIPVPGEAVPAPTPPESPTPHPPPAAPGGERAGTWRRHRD
The conditions noted are these: at 1 µM.

For experiment [5], the target named is T1, Serine/threonine-protein kinase DCLK2 (Homo sapiens). The conditions noted are these: at 10 µM.
For experiment [6], the target named is T2, Discoidin domain-containing receptor 2 (Homo sapiens) (UniProt Q16832).
T2 sequence (whole entry): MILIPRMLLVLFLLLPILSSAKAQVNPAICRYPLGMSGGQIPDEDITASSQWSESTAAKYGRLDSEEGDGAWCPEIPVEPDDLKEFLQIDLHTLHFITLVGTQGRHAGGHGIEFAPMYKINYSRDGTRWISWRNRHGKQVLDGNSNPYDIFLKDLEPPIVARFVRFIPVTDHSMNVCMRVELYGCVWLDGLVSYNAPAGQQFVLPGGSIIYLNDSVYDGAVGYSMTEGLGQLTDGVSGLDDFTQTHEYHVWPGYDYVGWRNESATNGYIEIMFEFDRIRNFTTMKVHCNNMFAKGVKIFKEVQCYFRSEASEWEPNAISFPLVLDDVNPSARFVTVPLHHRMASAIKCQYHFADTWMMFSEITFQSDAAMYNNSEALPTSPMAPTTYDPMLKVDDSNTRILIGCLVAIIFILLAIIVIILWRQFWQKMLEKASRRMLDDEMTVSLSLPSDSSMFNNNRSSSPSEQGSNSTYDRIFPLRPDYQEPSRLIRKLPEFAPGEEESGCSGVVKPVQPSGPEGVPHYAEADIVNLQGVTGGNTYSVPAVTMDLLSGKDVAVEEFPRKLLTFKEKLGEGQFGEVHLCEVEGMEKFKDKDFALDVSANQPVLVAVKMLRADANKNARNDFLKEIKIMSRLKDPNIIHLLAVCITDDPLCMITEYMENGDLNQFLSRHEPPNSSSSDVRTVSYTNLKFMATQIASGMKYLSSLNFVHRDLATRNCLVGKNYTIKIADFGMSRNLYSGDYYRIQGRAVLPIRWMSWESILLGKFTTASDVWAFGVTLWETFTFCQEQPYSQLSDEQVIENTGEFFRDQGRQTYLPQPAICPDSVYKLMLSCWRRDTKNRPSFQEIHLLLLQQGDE
The conditions noted are these: at 1 µM.

Experiment [7] has as its target T2, Discoidin domain-containing receptor 2 (Homo sapiens). The conditions noted are these: at 10 µM.
Experiment [8] addresses T3, Myotonin-protein kinase (Homo sapiens) (UniProt Q09013).
T3 sequence (whole entry): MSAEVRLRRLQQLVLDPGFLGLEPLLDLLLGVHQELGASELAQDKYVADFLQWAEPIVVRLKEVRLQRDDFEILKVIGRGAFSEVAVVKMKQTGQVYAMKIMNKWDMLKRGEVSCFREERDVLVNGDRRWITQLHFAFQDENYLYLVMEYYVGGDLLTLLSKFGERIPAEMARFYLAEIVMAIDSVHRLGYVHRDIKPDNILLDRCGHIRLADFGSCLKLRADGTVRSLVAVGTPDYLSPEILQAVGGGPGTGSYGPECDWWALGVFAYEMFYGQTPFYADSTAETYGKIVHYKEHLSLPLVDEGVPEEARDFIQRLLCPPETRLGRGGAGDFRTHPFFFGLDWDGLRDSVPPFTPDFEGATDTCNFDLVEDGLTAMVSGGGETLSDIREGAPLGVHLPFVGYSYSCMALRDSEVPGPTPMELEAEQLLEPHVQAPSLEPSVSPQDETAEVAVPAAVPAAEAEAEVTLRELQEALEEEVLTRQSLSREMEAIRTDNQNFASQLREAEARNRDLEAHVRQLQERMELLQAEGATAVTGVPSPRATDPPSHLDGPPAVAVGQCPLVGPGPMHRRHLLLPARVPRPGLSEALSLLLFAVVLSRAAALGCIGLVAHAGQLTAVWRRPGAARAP
The conditions noted are these: at 1 µM.

Experiment [9] addresses T3, Myotonin-protein kinase (Homo sapiens). The conditions noted are these: at 10 µM.
The target of experiment [10] is T4, Serine/threonine-protein kinase 17A (Homo sapiens) (UniProt Q9UEE5).
T4 sequence (whole entry): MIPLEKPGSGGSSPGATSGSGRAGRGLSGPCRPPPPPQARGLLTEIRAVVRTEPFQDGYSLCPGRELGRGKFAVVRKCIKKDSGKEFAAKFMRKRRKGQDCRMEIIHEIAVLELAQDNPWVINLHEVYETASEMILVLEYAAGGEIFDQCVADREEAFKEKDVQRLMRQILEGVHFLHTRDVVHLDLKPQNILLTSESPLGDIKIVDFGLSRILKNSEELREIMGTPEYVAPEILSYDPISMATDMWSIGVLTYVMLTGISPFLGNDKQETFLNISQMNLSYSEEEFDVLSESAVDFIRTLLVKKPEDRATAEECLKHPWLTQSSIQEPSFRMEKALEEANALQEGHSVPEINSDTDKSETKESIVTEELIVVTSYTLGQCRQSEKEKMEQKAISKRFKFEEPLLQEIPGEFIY
The conditions noted are these: at 1 µM.

For experiment [11], the target named is T4, Serine/threonine-protein kinase 17A (Homo sapiens). The conditions noted are these: at 10 µM.
The target of experiment [12] is T5, Dual specificity tyrosine-phosphorylation-regulated kinase 2 (Homo sapiens) (UniProt Q92630).
T5 sequence (whole entry): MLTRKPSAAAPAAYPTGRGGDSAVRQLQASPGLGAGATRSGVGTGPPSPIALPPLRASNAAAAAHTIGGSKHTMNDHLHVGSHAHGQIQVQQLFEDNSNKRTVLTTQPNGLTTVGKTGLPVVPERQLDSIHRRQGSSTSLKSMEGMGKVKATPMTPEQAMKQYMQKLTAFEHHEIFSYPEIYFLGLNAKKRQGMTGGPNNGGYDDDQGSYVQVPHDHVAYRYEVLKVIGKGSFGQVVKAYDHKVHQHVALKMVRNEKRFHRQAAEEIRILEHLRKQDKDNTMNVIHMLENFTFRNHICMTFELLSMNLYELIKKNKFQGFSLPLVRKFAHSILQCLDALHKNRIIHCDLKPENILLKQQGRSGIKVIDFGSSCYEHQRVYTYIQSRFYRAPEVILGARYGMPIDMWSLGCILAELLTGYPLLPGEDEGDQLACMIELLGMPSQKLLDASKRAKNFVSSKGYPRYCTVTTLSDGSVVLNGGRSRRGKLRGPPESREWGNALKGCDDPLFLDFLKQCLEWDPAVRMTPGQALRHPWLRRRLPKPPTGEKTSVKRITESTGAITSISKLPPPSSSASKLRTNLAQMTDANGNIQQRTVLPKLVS
The conditions noted are these: at 1 µM.

Experiment [13] addresses T5, Dual specificity tyrosine-phosphorylation-regulated kinase 2 (Homo sapiens). The conditions noted are these: at 10 µM.
The target in experiment [14] is Epidermal growth factor receptor (Homo sapiens) (UniProt P00533). The conditions noted are these: at 1 µM.
Sequence of Epidermal growth factor receptor (Homo sapiens) (P00533 whole entry): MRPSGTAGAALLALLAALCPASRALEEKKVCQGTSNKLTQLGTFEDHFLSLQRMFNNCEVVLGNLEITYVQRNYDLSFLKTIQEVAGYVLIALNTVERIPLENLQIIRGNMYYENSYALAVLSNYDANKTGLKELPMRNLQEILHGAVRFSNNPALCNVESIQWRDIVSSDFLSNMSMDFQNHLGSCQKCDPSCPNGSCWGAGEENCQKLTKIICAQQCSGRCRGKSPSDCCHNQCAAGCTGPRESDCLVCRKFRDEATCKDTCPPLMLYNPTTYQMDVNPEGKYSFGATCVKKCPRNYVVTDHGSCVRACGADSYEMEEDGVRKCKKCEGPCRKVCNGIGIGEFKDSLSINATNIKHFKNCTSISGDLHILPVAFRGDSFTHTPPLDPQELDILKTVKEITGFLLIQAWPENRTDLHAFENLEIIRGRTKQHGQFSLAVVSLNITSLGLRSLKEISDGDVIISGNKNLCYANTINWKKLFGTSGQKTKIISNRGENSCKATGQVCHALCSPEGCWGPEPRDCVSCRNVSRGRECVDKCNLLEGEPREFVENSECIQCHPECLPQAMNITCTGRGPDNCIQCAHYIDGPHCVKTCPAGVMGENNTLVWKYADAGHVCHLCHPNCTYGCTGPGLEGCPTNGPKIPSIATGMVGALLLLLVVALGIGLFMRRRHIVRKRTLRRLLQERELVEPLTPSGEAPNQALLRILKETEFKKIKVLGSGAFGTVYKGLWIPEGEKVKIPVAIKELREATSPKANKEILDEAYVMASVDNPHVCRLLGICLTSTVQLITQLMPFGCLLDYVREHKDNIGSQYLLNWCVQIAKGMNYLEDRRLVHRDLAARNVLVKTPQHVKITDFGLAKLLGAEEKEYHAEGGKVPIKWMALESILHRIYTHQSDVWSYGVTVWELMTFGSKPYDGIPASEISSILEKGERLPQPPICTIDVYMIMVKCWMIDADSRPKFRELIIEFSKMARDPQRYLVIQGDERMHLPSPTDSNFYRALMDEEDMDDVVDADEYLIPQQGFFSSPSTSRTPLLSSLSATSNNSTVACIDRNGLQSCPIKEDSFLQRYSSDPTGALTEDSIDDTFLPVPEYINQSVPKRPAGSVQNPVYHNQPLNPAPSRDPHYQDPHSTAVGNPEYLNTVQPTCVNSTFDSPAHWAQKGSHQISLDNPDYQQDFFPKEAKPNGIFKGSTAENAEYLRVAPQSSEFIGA
For experiment [15] the target is unchanged. The conditions noted are these: at 10 µM.
The target of experiment [16] is T6, Ephrin type-A receptor 1 (Homo sapiens) (UniProt P21709).
T6 sequence (whole entry): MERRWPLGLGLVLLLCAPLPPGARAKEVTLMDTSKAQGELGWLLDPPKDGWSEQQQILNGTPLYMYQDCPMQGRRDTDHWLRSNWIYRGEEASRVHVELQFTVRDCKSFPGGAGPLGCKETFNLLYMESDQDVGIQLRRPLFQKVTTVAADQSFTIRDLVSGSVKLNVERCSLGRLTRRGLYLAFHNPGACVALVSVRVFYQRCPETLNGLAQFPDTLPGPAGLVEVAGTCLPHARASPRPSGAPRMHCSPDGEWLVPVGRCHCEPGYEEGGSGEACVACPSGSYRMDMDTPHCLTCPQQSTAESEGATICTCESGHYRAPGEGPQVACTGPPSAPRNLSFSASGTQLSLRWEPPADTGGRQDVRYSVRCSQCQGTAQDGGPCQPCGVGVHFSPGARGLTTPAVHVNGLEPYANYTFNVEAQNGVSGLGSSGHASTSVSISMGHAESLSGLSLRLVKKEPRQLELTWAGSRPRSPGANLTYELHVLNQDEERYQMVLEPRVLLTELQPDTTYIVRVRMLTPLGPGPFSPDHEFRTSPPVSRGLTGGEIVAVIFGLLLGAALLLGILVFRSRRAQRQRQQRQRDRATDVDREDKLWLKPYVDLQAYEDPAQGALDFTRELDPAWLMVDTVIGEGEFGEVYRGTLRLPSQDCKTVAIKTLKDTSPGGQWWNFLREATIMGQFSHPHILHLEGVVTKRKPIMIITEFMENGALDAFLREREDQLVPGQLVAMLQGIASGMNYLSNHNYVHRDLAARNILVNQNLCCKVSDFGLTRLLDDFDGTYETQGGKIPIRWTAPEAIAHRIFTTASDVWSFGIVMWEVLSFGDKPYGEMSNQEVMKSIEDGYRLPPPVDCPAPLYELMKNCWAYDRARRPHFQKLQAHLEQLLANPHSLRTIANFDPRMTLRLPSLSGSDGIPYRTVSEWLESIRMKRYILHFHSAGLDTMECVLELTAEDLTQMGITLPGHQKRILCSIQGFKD
The conditions noted are these: at 1 µM.

For experiment [17], the target named is T6, Ephrin type-A receptor 1 (Homo sapiens). The conditions noted are these: at 10 µM.
Experiment [18] has as its target Ephrin type-A receptor 2 (Homo sapiens) (UniProt P29317). The conditions noted are these: at 1 µM.
Experiment [19] shares this target. The conditions noted are these: at 10 µM.
In experiment [20] the target is T7, Ephrin type-A receptor 3 (Homo sapiens) (UniProt P29320).
T7 sequence (whole entry): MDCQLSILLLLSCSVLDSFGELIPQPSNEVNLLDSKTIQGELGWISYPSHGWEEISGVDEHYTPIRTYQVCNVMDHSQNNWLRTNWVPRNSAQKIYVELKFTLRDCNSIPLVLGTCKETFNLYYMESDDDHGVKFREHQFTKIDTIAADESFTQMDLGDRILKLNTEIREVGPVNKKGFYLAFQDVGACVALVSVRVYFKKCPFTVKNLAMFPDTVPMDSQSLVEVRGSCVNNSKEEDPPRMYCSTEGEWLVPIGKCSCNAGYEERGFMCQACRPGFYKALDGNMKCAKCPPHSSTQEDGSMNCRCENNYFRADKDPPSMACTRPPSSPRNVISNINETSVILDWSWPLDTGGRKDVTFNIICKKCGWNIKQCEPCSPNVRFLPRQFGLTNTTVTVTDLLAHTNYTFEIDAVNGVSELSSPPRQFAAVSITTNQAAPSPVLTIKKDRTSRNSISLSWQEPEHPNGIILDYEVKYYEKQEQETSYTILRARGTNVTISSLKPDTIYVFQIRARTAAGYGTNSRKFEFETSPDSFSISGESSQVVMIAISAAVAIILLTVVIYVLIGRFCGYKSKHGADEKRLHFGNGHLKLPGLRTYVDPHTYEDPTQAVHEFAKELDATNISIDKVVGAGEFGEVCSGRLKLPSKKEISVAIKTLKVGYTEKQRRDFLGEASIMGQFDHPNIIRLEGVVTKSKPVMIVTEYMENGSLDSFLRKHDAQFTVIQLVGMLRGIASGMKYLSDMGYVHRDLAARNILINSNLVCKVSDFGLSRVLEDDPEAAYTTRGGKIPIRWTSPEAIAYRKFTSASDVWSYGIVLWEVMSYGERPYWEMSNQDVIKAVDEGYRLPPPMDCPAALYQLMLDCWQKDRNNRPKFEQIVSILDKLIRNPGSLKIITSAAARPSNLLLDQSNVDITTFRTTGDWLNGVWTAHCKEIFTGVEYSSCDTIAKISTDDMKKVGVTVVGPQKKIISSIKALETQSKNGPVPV
The conditions noted are these: at 1 µM.

Sequence of Ephrin type-A receptor 2 (Homo sapiens) (P29317 whole entry): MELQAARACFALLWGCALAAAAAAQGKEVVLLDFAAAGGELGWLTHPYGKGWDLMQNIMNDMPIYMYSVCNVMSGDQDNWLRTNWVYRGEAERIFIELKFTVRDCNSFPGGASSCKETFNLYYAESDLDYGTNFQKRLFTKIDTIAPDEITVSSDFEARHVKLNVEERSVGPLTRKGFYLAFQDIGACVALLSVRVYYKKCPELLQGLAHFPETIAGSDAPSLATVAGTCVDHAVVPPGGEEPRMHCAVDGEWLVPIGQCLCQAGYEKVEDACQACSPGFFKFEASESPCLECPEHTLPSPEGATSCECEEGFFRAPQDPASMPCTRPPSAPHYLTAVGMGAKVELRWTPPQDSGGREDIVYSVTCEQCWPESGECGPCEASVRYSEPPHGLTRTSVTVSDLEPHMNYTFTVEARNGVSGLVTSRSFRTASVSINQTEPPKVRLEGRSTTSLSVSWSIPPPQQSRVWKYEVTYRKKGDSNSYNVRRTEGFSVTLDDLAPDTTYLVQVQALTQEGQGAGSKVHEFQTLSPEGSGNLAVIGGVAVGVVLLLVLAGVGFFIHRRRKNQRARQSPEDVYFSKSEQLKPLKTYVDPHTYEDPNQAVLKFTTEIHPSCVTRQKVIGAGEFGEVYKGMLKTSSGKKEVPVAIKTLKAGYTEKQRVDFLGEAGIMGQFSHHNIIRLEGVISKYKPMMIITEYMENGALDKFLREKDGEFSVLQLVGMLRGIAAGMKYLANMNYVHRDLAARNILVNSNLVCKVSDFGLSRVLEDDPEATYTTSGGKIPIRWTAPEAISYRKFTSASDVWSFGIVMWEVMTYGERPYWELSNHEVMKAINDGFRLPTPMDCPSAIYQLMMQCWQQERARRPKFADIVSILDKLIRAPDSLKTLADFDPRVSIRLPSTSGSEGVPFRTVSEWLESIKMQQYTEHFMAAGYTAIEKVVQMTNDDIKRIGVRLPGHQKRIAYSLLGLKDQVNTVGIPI
Sequence of Death-associated protein kinase 1 (Homo sapiens) (P53355 whole entry, looked up): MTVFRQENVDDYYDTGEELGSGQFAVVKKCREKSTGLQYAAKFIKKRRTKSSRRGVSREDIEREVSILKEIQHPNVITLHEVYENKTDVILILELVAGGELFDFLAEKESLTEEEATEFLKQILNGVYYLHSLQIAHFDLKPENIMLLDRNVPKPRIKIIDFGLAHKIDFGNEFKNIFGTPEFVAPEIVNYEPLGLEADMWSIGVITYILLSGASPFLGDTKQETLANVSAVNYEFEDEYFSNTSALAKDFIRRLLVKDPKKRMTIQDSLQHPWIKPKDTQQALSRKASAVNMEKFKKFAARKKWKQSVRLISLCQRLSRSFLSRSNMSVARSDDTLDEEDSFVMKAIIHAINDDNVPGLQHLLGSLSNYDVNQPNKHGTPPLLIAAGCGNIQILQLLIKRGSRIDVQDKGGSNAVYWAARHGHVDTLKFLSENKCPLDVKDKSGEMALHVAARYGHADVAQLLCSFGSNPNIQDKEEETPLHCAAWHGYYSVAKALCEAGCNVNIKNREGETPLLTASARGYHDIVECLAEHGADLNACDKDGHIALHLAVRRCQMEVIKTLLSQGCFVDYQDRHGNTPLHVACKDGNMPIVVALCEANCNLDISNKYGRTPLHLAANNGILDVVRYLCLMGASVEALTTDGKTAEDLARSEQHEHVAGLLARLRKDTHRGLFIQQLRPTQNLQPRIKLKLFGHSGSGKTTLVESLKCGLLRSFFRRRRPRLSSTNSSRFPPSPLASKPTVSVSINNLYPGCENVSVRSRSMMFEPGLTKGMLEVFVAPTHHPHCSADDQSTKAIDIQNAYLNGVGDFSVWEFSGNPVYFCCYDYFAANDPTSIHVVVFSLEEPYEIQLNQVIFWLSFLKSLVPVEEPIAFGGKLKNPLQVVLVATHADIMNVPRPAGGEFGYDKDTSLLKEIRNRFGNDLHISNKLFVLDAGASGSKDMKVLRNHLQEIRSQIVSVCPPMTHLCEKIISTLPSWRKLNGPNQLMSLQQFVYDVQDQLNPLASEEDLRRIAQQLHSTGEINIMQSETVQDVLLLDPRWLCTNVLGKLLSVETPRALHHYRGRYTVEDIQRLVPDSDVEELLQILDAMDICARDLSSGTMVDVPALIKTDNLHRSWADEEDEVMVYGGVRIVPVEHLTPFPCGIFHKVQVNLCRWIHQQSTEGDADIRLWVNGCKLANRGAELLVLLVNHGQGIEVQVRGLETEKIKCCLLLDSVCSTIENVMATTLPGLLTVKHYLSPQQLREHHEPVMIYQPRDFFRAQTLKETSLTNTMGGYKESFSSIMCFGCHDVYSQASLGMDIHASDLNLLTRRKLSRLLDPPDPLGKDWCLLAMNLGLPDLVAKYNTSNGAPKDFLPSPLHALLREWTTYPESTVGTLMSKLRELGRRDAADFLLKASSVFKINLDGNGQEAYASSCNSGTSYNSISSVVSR

With `COc1cc2ncnc(Nc3ccc(Oc4ccccc4)cc3)c2cc1OC`, the residual activity in [1] is 106%; in experiment [2], 99%; in [3], 118%; in experiment [4] it was 82%; in experiment [5], 252%; in experiment [6], 113%. Also, the residual activity was 103% in experiment [7]; 98% in [8]; 139% in [9]; 81% in experiment [10]; 124% in [11]; 99% in experiment [12]. Also, the residual activity in [13] is 95%; in experiment [14], -1%; in experiment [15] it was -2%; in experiment [16] it was 98%; in experiment [17], 81%; in experiment [18], 95%. The results for the residual activity in experiment [19] and in [20] were 116% and 98%, respectively.
